# Compounds with a hit are over-represented: about 1.4% of the library has one in this group of screens.
# Bfl-1 Bim block: inhibitors of Bim-Bfl-1 interaction, human; AID 1008; Q16548; Bead-based flow cytometry, Bim-Bfl-1 binding inhibition; inhibition, % at 10 µM; 190,000 compounds, 0.12% hits;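 further: 0% = wells without compound plus tracer and 100% = blocker peptide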
# Target sequence (Q16548 whole entry, looked up): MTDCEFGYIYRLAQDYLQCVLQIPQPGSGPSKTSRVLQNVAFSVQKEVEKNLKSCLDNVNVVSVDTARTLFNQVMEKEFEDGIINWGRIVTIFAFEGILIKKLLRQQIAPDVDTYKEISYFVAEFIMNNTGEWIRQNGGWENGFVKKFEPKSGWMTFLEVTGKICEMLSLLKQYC
# Bim-Bcl-B: disrupts Bim peptide binding to human Bcl-B; inhibition, % at 10 µM; AID 951; 190,000 compounds, 0.073% hits; bead-based flow cytometry; Q9HD36;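 further: 0% = tracer peptide without compound and 100% = reference inhibitor peptide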
# Target sequence (Q9HD36 whole entry, looked up): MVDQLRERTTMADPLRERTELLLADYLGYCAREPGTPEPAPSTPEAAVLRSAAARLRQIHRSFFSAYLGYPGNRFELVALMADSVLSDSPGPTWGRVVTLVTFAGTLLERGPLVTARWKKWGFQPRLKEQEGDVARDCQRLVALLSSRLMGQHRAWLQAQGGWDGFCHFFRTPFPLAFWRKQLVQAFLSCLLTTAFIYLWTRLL
# Wee1 stabilizer: inhibitors of human Wee1 degradation; P30291; HeLa Luc-Wee1K328M stability, luciferase luminescence; 100% = proteasome inhibitor MG132 effect; reporter increase, % at 5 µM; 220,000 compounds, 1.2% hits; AID 1321;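 active means activation above the mean of all tested compounds plus 3 SD, set per screening run, cut at about 8.8% in these data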;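 further: cells exposed to compound for 20 h before luminescence read; 0% = DMSO alone and 100% = MG132 at 30 µM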
# Bcl-2 Bim block: human Bim-Bcl-2 interaction inhibition | P10415 | Bead-based flow cytometry, Bim peptide-Bcl-2 binding | inhibition, % at 10 µM | 190,000 compounds, 0.06% hits; in the data active means inhibition above about 40%;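 further: 0% = no compound wells with probe peptide and 100% = reference peptide inhibitor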
# Target sequence (P10415 whole entry, looked up): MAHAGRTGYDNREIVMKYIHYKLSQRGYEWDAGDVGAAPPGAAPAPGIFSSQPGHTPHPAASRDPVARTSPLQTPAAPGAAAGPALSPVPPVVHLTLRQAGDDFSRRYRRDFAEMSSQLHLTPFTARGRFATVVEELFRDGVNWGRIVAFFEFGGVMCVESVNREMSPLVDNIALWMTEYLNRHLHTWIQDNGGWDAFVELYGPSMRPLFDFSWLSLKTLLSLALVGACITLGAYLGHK
# Bim-Bcl-W: inhibitors of Bim-Bcl-W interaction, human; inhibition, % at 10 µM; bead-based flow cytometry, Bim peptide-Bcl-W binding; Q92843; 190,000 compounds, 0.02% hits;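 further: 0% = bound tracer without compound and 100% = peptide blocker; higher means less fluorescent Bim peptide bound to Bcl-W beads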
# Bcl-XL Bim block: human Bim-Bcl-XL interaction inhibition | Bim peptide-Bcl-XL binding, bead flow cytometry, fluorescence | 190,000 compounds, 0.04% hits | AID 1007 | inhibition, % at 10 µM
# Wee1 degr conf: confirmation of human Wee1 degradation inhibitors; shares compounds with Wee1 stabilizer; HeLa Luc-Wee1K328M degradation, luminescence; vehicle 0%, proteasome-blocked wells 100%; activation, % at 5 µM; 1,100 compounds, 4% hits; AID 1410; in the data active means activation above about 8.9%
# Numbers without * were called inactive; x = no result given. Unless noted, no stated cut-off is given here; in the data, active means inhibition above about 40%.
SMILES,Bfl-1 Bim block,Bim-Bcl-B,Wee1 stabilizer,Bcl-2 Bim block,Bim-Bcl-W,Bcl-XL Bim block,Wee1 degr conf
Cc1c(Cl)cccc1NC(=O)CCCn1nc([N+](=O)[O-])cc1C,-5.0,-7.0,15.0*,0.0,-4.0,-3.0,-2.5
Cc1ccc(CCNC(=O)CNC(=S)N(Cc2ccccc2)Cc2cccnc2)cc1,-2.0,-6.0,15.4*,0.0,-4.0,-3.0,-0.4
CC1(C)Oc2ccc(NC(=O)c3ccco3)cc2O1,-3.0,-4.0,12.9*,-4.0,-4.0,-4.0,-1.2
Cc1ccc(-n2cc(-c3ccccc3)c3c(NN4CCOCC4)ncnc32)cc1,0.0,-5.0,3.2,3.0,0.0,-4.0,x
O=C(CSc1nnc(-c2ccc3c(c2)OCO3)o1)Nc1ncc(C(F)(F)F)cc1Cl,-7.0,-8.0,-0.7,-3.0,-4.0,-3.0,x
Cc1cc2c(cc1C)C(c1ccccc1Br)CC(=O)N2 (stereo not drawn),-7.0,-7.0,15.2*,-6.0,-2.0,-6.0,0.5
CS(=O)(=O)Nc1ccc(C(=O)Nc2ccc(S(=O)(=O)N3CCCC3)cc2)cc1,-3.0,-2.0,12.8*,-5.0,0.0,-2.0,0.7
Cc1ccc(C(=O)NC2=NCCS2)cc1,x,x,15.7*,x,x,x,-2.6
O=C(C[n+]1cn(C(F)F)c2ccccc21)c1ccc(OC(F)F)cc1,-2.0,-5.0,15.1*,-2.0,0.0,-3.0,-1.5
CC1CCN(CC(O)COc2cccc(F)c2)CC1 (stereo not drawn),-12.0,-3.0,13.8*,-3.0,1.0,-3.0,0.8
CCOC(=O)c1cn[nH]c1NC(=S)Nc1ccc(OC)cc1,x,x,12.5*,x,x,x,-5.6
O=C1C=C(NCc2ccc(Cl)cc2)CC(c2ccco2)C1 (stereo not drawn),-5.0,-5.0,0.1,-7.0,-2.0,2.0,x
Cc1ccccc1OCc1nc2ccccc2c(=O)n1/N=C/c1cn[nH]c1-c1ccccc1,-1.0,-10.0,10.9*,-6.0,-6.0,-10.0,6.2
CCN(CC)C(=O)c1ccc(N)cc1,-3.0,-4.0,-2.8,0.0,-2.0,-3.0,x
Oc1ccc(NCc2cccc(OCc3ccc(F)cc3)c2)cc1,39.0,-5.0,-2.6,9.0,19.0,1.0,x
Cn1c2ccccc2c(=O)c2c(=O)n(-c3ccccc3)c(-c3ccc(C(C)(C)C)cc3)nc21,x,x,-1.2,x,x,x,x
COc1cccc(-c2nnc(-c3ccco3)o2)c1,-3.0,-5.0,11.3*,-1.0,-3.0,-7.0,3.8
COc1cc(OC)c2c(=O)cc(-c3cccnc3)oc2c1,x,x,14.0*,x,x,x,2.1
Cc1nc(NC(=O)CSc2nnc(-c3ccc4c(c3)OCO4)o2)c(Cl)cc1Cl,0.0,-3.0,11.2*,0.0,0.0,-3.0,5.2
CCn1c(-c2c(Cl)c(C)nn2C)n[nH]c1=S,0.0,-16.0,-3.0,0.0,-2.0,-4.0,x
Cc1ccc(C(=O)CSc2nc3ccccc3c(=O)[nH]2)cc1,-8.0,-1.0,20.5*,0.0,5.0,0.0,1.3
O=C(c1cc(=O)[nH]c2ccccc12)N1CCN(c2ccc([N+](=O)[O-])cc2)CC1,x,x,58.9*,x,x,x,-2.9
CC(Cc1cccnc1)NC(=O)CCc1nnc(-c2ccccc2)o1 (stereo not drawn),-6.0,-3.0,18.9*,-2.0,-5.0,-3.0,4.0
CN(CCc1ccccc1)Cc1nc(-c2cnccn2)no1,-4.0,0.0,0.0,-4.0,0.0,0.0,x
NS(=O)(=O)c1ccc(CCNC(=O)c2cc(-c3cccs3)nc3ccccc23)cc1,-6.0,-5.0,12.4*,-3.0,0.0,1.0,3.3
SMILES,Bfl-1 Bim block,Bim-Bcl-B,Wee1 stabilizer,Bcl-2 Bim block,Bim-Bcl-W,Bcl-XL Bim block,Wee1 degr conf
CC1(C)Cc2c(C#N)c(N3CCN(C(=O)c4ccccc4)CC3)nc(-c3ccco3)c2CS1,13.0,-6.0,15.3*,3.0,0.0,-2.0,0.2
C=CCn1c(O)c(N=NC(=O)CNC(=O)c2ccco2)c2ccccc21,1.0,-4.0,2.3,0.0,0.0,-2.0,x
COc1ccc(N(CC(=O)N/N=C(\C)c2cccs2)S(=O)(=O)c2ccccc2)cc1Cl,-4.0,-6.0,-2.1,-2.0,0.0,0.0,x
Cc1onc(C(=O)Nc2c(C)n(C)n(-c3ccccc3)c2=O)c1[N+](=O)[O-],x,x,-0.4,x,x,x,x
COc1cccc(-c2nnc(-c3ccc(C)o3)o2)c1,7.0,-4.0,5.2,3.0,-3.0,-2.0,x
O=C(/C=C/c1ccco1)Nc1nnc(-c2ccco2)s1,-4.0,-6.0,0.9,-4.0,-3.0,-3.0,x
COc1cc(C)c(C)cc1S(=O)(=O)N1CCN(Cc2ccccc2)CC1,-11.0,-7.0,14.4*,-4.0,4.0,-14.0,3.6
Cn1c(SCC(=O)c2ccccc2)nnc1-c1cnccn1,-7.0,-5.0,12.8*,0.0,4.0,-5.0,-1.6
OC[C@@H]1CCCN1Cc1nc(-c2cccs2)no1,-4.0,-5.0,10.9*,-1.0,-2.0,-3.0,1.6
CC(C)N1CCC(N2CCN(Cc3ccc(Oc4ncccn4)cc3)CC2CCO)CC1 (stereo not drawn),x,x,12.8*,x,x,x,-0.4
Cn1cc2cc([N+](=O)[O-])ccc2n1,-2.0,-7.0,1.1,0.0,-1.0,-3.0,x
CC(C)CC(=O)Nc1ccc(-c2nc3ccccc3c(=O)o2)cc1,9.0,19.0,0.8,11.0,19.0,22.0,x
COc1ccc(CCC(=O)Nc2sccc2C#N)cc1,-6.0,-3.0,11.8*,-2.0,0.0,-3.0,0.1
CN1CCN(c2ncnc3c2cnn3-c2ccc(Cl)cc2)CC1,-10.0,-5.0,13.4*,-3.0,3.0,-3.0,-7.2
O=C(Nc1ccccc1N1CCCC1)c1ccc([N+](=O)[O-])cc1Cl,9.0,4.0,-1.3,6.0,-1.0,0.0,x
Cc1cc(/C=C(\C#N)C(=O)NC2CCCCCC2)c(C)n1C,-8.0,-4.0,28.2*,-7.0,-2.0,-6.0,4.1
Cc1c(NC(=O)C2CCCCC2)cc(C(=O)N2CCOCC2)cc1[N+](=O)[O-],-2.0,-2.0,-1.9,2.0,0.0,-1.0,x
Cc1nc(S/C(C(=O)O)=C2/C(=O)Nc3ccccc32)n[nH]1,x,x,-3.1,x,x,x,x
Cc1csc(SCC(=O)Nc2cc(S(=O)(=O)N3CCCC3)ccc2Cl)n1,-3.0,-4.0,12.6*,-5.0,-2.0,0.0,1.3
Cc1ccnc(N2C3CCC2CC(O)(c2ccccc2)C3)n1 (stereo not drawn),-1.0,0.0,12.3*,3.0,2.0,1.0,0.4
O=C(N/N=C/c1ccncc1)c1ccccc1,-8.0,-6.0,2.5,-7.0,4.0,-1.0,x
NC(=O)NC(=O)CC1S/C(=N/N=C2\CSC(=O)N2)NC1=O (stereo not drawn),-6.0,0.0,-3.6,0.0,0.0,-4.0,x
Cc1ccccc1OCCn1cc(C(=S)N2CCN(C)CC2)c2ccccc21,-3.0,-1.0,13.2*,-4.0,-2.0,-3.0,0.2
